VP16 counter – VP16 counterscreen qHTS for inhibitors of ROR gamma transcriptional activity; Drosophila S2 Gal4-VP16 UAS-luciferase, luminescence, 20 h; Potency, µM (doses to about 53.6 µM), for the others: at the top dose activity, negative = inhibition, most hits filed as inhibitors; 310,000 compounds, 3.5% hits; AID 2546, 2010;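 further: Gal4-VP16 expression switched on by copper sulfate through the metallothionein promoter; nearly all actives have a fitted effect of over 50% in size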
B2AR arrestin – qHTS assay of beta-arrestin-biased ligands of beta2-adrenergic receptor; Potency, µM (highest dose often 46.1 µM), without a hit: at the top dose activation, actives largely listed as activators; Beta-2 adrenergic receptor (Homo sapiens), P07550; beta-arrestin recruitment to beta2AR, cell-based reporter; 330,000 compounds, 0.02% hits;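 further: 0% = DMSO controls and full agonism = EC100 isoproterenol or metaproterenol; nearly all actives have a fitted effect of over 65% in size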
Target sequence (P07550 whole entry, looked up): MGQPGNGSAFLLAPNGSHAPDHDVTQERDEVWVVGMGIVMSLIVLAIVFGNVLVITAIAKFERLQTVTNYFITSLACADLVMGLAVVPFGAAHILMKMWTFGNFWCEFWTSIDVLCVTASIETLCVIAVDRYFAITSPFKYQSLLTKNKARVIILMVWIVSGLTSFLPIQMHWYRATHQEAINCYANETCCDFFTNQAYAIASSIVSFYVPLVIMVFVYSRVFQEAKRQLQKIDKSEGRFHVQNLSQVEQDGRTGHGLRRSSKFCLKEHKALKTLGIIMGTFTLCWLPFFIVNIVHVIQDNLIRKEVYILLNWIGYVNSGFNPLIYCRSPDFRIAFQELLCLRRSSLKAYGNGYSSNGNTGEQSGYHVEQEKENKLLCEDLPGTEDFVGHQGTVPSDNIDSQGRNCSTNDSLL
NPSR antagonist – qHTS Assay for Antagonists of the Neuropeptide S Receptor: cAMP Signal Transduction | CHO-NPSR cells, cAMP TR-FRET, antagonist mode | Potency, µM (titrated, usually from 38.3 µM), for inactives: at the top dose activity change, negative = inhibition, most hits filed as inhibitors | 220,000 compounds, 1% hits | AID 1461, 2008 | Q6W5P4; further: nearly all actives have a fitted effect of over 50% in size
RORgamma inh – qHTS for inhibitors of ROR gamma transcriptional activity; Nuclear receptor ROR-gamma (Mus musculus), P51450; Drosophila S2 Gal4-RORgamma UAS-luciferase reporter, 20 h; Potency, µM (doses to about 53.6 µM), without a hit: top-dose activity change, negative = inhibition, hits mostly inhibitors; 310,000 compounds, 5.4% hits; further: nearly all actives have a fitted effect of over 60% in size
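Using a luciferase readout, inhibitors were identified by reduced reporter activity in Drosophila cells coexpressing a copper-inducible Gal4–ROR gamma fusion and UAS-driven Photinus luciferase, incubated 20 hr after 700 uM copper sulfate.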
* marks the source's active call; other numbers are inactive results; ? = inconclusive; . = no result shown; [ ] = dose if it differs, or a comment. An excerpt weighted towards active compounds, which were near 5.7% of everything screened. The call rests on the fitted dose curve; in most records, active means well fitted curve in the direction sought with a large enough effect; inconclusive means small, poorly fitted or top-dose-only effect, or another doubt; inactive means no such curve, though single readings can be large; an effect the other way counts as inactive or inconclusive. Unless noted, on the % scale 0 is the no-effect control and ±100 the full control effect; potency means the concentration at half of the fitted maximal effect.

SMILES	VP16 counter	B2AR arrestin	NPSR antagonist	RORgamma inh
CN(C)/C=N/C(=S)Nc1ccc(F)cc1	?	.	-14.1%[46.1 µM]	11.2µM*
CC(OC(=O)c1cccc(N(C)C)c1)C(=O)N1CCc2ccccc2C1 (stereo unspecified)	.	0.2%	.	.
CCOC(=O)c1ccc(NC(=S)NCCc2ccc(F)cc2)cc1	?	0.5%	11.9%	10µM*
Cc1ccc2cc(CN(CC3CCCO3)C(=O)NC3CCCCC3)c(=O)[nH]c2c1C (stereo unspecified)	?	-0.2%	-12.5%[46.1 µM]	3.16µM*
O=C(CN(C(=O)CCC(=O)Nc1ccccn1)c1cccc(F)c1)NCc1ccco1	3.9%	-0.2%	.	-14.6%
COCCn1c(=O)c(-c2cc(F)cc(F)c2)nc2cnc(Nc3cccc(OC)c3)nc21	-7.1%	.	.	-0.8%
N/C(=N\c1nc2ccccc2o1)NC(=O)c1ccc([N+](=O)[O-])cc1	-3.6%	-0.4%	-11.4%	-24.1%
CC12CCC(C/C1=N\N=C1\NC(=O)/C(=C\c3cccc(Br)c3)S1)C2(C)C (stereo unspecified)	11.2µM*	-2.9%	-35.1%	10µM*
Cc1ccc(/C=N/NC(=O)c2cccnc2)s1	-81.0%	-0.5%	3.4%	17.8µM*
Clc1ccc(COc2cccc(CNCc3ccncc3)c2)cc1	?	-0.5%	5.8%	?
O=[N+]([O-])c1ccccc1/C=C/C=N/n1c(-c2cc(-c3ccccc3)n[nH]2)n[nH]c1=S	-19.5%	-1.0%	41.2%	?
Cc1ccc2cc(/C=N/NC(=O)c3ccccc3O)c(Cl)nc2c1	?	-0.2%	-17.7%[46.1 µM]	2.82µM*
COc1ccc(/C(C)=N/NC(=O)CN(c2ccc(OC)cc2)S(=O)(=O)c2ccccc2)cc1	0.2%	0.3%	.	-15.8%
Cc1ccc2cccc(NC(=S)NC(=O)c3c(Br)cnn3C)c2n1	?	-1.1%	-15.4%	3.98µM*
S=C(N/N=C/c1ccc2ncccc2c1)Nc1cccnc1	?	0.4%	-7.4%	4.47µM*
COC(=O)c1ccc(NC(=O)CCS(=O)(=O)c2ccc(C)cc2)cc1	?	0.3%	.	3.4%
COc1cc(-c2ccccc2)[nH]c(=S)n1	.	0.3%	.	.
CC1=NN(C(N)=S)C(=O)C1N=Nc1cccc([N+](=O)[O-])c1 (stereo unspecified)	1.58µM*	?	.	0.501µM*
CCOc1ccc(-c2nnc(SCC(=O)N3CCNC3=O)o2)cc1	.	0.1%	.	.
COc1cc(-c2nnc(NC(=O)c3ccco3)o2)cc(OC)c1OC	.	0.0%	.	.
O=C(O)CN=CC1=C(O)CC(c2ccccc2)CC1=O (stereo unspecified)	-0.5%	-0.9%	.	0.1%
O=C(CN1CCN(c2nc(-c3ccccc3)cs2)CC1)NNC(=O)c1ccc(Br)cc1	1.1%	0.0%	-19.4%[46.1 µM]	-8.9%
COc1ccc(CCN2C(=O)C3C4C=CC(C5CC45)C3C2=O)cc1OC (stereo unspecified)	1.2%	0.0%	1.2%	3.0%
NC(=S)Nc1nc2ccccc2s1	3.55µM*	?	-28.9%	?
CCn1c(-c2ccc(N(C)C)cc2)nc2ccccc21	?	-0.3%	?	6.31µM*
SMILES	VP16 counter	B2AR arrestin	NPSR antagonist	RORgamma inh
CN1/C(=C/C(=S)NC(=O)C2CCC2)C(C)(C)c2ccccc21	12.6µM*	0.2%	-23.6%	6.31µM*
CC(=O)NC(C)c1nc2ccccc2n1CC(=O)NC(C)CCc1ccccc1 (stereo unspecified)	-2.5%	0.2%	9.8%	12.6µM*
O=C(NC(=S)N1CCN(c2nc(-c3ccccc3)cs2)CC1)c1cncc(Br)c1	0.224µM*	-0.1%	-20.1%	0.224µM*
CC(C)(C)c1ccc(C(=O)NCCOc2ccccc2)cc1	?	-0.5%	.	8.91µM*
O=C(Nc1nc2ccccc2s1)c1cc(-c2ccco2)nc2ccccc12	12.6µM*	0.1%	-7.8%	?
O=[N+]([O-])c1ccccc1/C=N/n1c(-c2cccnc2)n[nH]c1=S	-5.2%	-1.2%	-11.7%	?
Cc1cccc(C)c1Nc1nc2ccccc2o1	?	-0.3%	-20.3%[46.1 µM]	15.8µM*
COCCn1cc(C(=O)NCCN(C)C)c2c3ccccc3n(C)c2c1=O	-4.2%	-0.1%	.	14.6%
O=C(NCc1ccccc1)[C@]1(C(F)(F)F)C[C@H](CCC2CCCCC2)CCCO1	6.7%	.	.	-19.4%
COc1ccccc1C(=O)NCCOc1ccc(C(C)(C)C)cc1	?	0.0%	.	?
C/C=C(/C(=C/C)c1ccc(O)cc1)c1ccc(O)cc1	-4.2%	1.46µM*	-22.8%	30.1%
CC(C)(C)c1ccc(C(=O)N/C(N)=N/c2nc3ccccc3o2)cc1	0.4%	0.1%	-22.9%[46.1 µM]	1.0%
CC1(C(=O)NC(=S)N(CCC#N)c2ccccc2)CC1(Cl)Cl (stereo unspecified)	?	0.1%	7.3%[46.1 µM]	12.6µM*
CC(=O)Nc1cccc(NC(=S)Nc2cccc(Cl)c2C)c1	-4.3%	0.0%	-44.7%	2.0%
COc1ccc(N2CCN(C(=O)CNC(=O)c3cccc(Br)c3)CC2)cc1	17.1%	0.2%	.	32.7%
COc1ccccc1Nc1nc(N)nc(CSC(=S)N2CCCCC2C)n1 (stereo unspecified)	7.08µM*	-0.4%	?	7.94µM*
O=C(NCC1CC1)[C@H]1C[C@@H]1[C@H](NP(=O)(c1ccccc1)c1ccccc1)c1ccccc1	3.4%	.	.	-4.3%
Cc1cccc(C(=O)NC(=S)NNC(=O)COc2c(C)cccc2C)c1	?	2.2%	-1.5%	12.6µM*
Cc1onc(-c2ccccc2)c1C(=O)NNC(=O)c1ccccc1	.	-0.2%	.	.
O=C(Nc1ccon1)C(Sc1ccccc1)c1ccccc1 (stereo unspecified)	10.4%	-0.1%	-14.1%[46.1 µM]	?
Cc1onc(-c2ccccc2)c1C(=O)N/N=C/c1ccc(Br)cc1	?	-1.5%	.	?
CN1c2ccsc2C(O)=C(C(=S)Nc2ccccc2)S1(=O)=O	?	-0.1%	-14.7%[46.1 µM]	10µM*
Cc1noc(C)c1C(=O)N1CCC(C(=O)c2ccc(F)cc2F)CC1	0.5%	0.1%	-14.2%	13.8%
Cc1nn(-c2ccc(F)cc2)c(Cl)c1/C=N/NC(=O)c1ccc(O)cc1	2.24µM*	0.5%	-20.7%	?
Cc1ccc(-n2c(C3CC3c3ccc(Cl)cc3)n[nH]c2=S)cc1 (stereo unspecified)	5.62µM*	2.8%	?	2.82µM*
SMILES	VP16 counter	B2AR arrestin	NPSR antagonist	RORgamma inh
COc1ccc(CC(=O)NNC(=O)Cc2ccc(OC)cc2)cc1	3.1%	0.0%	6.5%	-5.9%
O=C1CN(CC(=O)NC2CCCc3ccccc32)CCN1 (stereo unspecified)	-10.5%	-0.2%	.	15.4%
CC(=O)c1sccc1NC(=O)CC(C)(C)CC(=O)O	-3.9%	-0.8%	-10.1%	-9.6%
CCCCCCCC/C=C\CCCCCCCC(=O)OC[C@@H](O)COP(=O)(O)O	-3.6%	.	.	3.8%
CN(C)S(=O)(=O)Oc1ccc(C(=O)Nc2cccc(C(F)(F)F)c2)cc1	-24.0%	0.0%	-25.7%	40.4%
CC(=O)Oc1ccc2c(=O)c(Oc3ccccc3)coc2c1OC(C)=O	-1.2%	0.3%	-4.5%	-0.1%
